Experimental data: PubChem BioAssay (EPA / NIEHS)
The source made the active and inactive calls. How the source made its calls: active means hit-call score of the fitted dose curve at least 0.9, where 1 is the maximum; inactive means score below 0.9.

Legend:
Settings in all cases: mRNA level, 48 h; actives raise or lower the signal
[1] = read-out: Cytochrome P450 3A4 (Homo sapiens) (UniProt P08684); experiment: LTEA_HepaRG_CYP3A4: Life Technologies and Expression Analysis (LTEA) Assay for CYP3A4 using HepaRG (AID 2283487)
Summary of the method: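 CYP3A4 transcript measured by TaqMan qRT-PCR and normalized to three housekeeping genes after 48 h chemical exposure of human HepaRG cells. Top concentration 100 uM, half-log steps, 0.5% DMSO vehicle; gain or loss fitted against DMSO baseline.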

[2] = read-out: DNA damage-inducible transcript 3 (DDIT3), DDIT3 (gene 1649); experiment: LTEA_HepaRG_DDIT3: Life Technologies and Expression Analysis (LTEA) Assay for DNA damage-inducible transcript 3 (DDIT3) using HepaRG (AID 2283488)
Summary of the method: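 Changes in DDIT3 transcript, in either direction relative to 0.5% DMSO vehicle, were quantified by TaqMan qRT-PCR after 48 h chemical exposure of HepaRG cells at 8 concentrations, maximum 100 uM.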

[3] = read-out: Pro-epidermal growth factor (Homo sapiens) (UniProt P01133); experiment: LTEA_HepaRG_EGF: Life Technologies and Expression Analysis (LTEA) Assay for Epidermal growth factor (EGF) using HepaRG (AID 2283489)
Summary of the method: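 EGF expression changes in human HepaRG cells are scored by bidirectional fitting relative to 0.5% DMSO controls. Chemicals are tested at eight half-log concentrations up to 100 uM for 48 h in serum-free induction medium.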

[4] = read-out: Ezrin (EZR), EZR (gene 7430); experiment: LTEA_HepaRG_EZR: Life Technologies and Expression Analysis (LTEA) Assay for Ezrin (EZR) using HepaRG (AID 2283491)
Summary of the method: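 HepaRG, 48 h chemical exposure, 8-pt half-log series from 100 uM, 0.5% DMSO vehicle, duplicates. Read-out: EZR mRNA by TaqMan qRT-PCR (Fluidigm array), housekeeping-normalized; bidirectional curve fit vs DMSO baseline.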

[5] = read-out: Cytochrome P450 3A7 (Homo sapiens) (UniProt P24462); experiment: LTEA_HepaRG_CYP3A7: Life Technologies and Expression Analysis (LTEA) Assay for CYP3A7 using HepaRG (AID 2283492)
Summary of the method: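 Cells were thawed, plated, cultured 48 h, then treated for a further 48 h with chemicals (eight-point half-log series from 100 uM, 0.5% DMSO). RNA was isolated and CYP3A7 expression quantified by qRT-PCR normalised to ACTB, GAPDH and POLR2A.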

[6] = read-out: Fatty Acid-Binding Protein 1 (FABP1), FABP1 (gene 2168); experiment: LTEA_HepaRG_FABP1: Life Technologies and Expression Analysis (LTEA) Assay for Fatty Acid-Binding Protein 1 (FABP1) using HepaRG (AID 2283494)
Summary of the method: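 Differentiated human HepaRG cells were exposed in duplicate for 48 h in serum-free induction medium to 8-point half-log concentration series topping at 100 uM in 0.5% DMSO. FABP1 mRNA measured by TaqMan qRT-PCR, normalized to ACTB/GAPDH/POLR2A; bidirectional fit versus DMSO.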

[7] = read-out: Cytochrome P450 4A22 (Homo sapiens) (UniProt Q5TCH4); experiment: LTEA_HepaRG_CYP4A22: Life Technologies and Expression Analysis (LTEA) Assay for Cytochrome P450 4A22 (CYP4A22) using HepaRG (AID 2283495)
Summary of the method: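 Cryopreserved HepaRG cells, plated and cultured 48 h, then switched to serum-free induction medium and treated 48 h (duplicates, up to 100 uM, half-log steps, 0.5% DMSO). Expression change of CYP4A22 was fitted bidirectionally against vehicle.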

[8] = read-out: Cytochrome P450 7A1 (Homo sapiens) (UniProt P22680); experiment: LTEA_HepaRG_CYP7A1: Life Technologies and Expression Analysis (LTEA) Assay for Cytochrome P450 7A1 (CYP7A1) using HepaRG (AID 2283496)
Summary of the method: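 Gene expression endpoint in human HepaRG liver cells treated for 48 h with test chemicals (up to 100 uM, 0.5% DMSO). Values come from bidirectional concentration-response fitting versus DMSO.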

[9] = read-out: Glutathione S-Transferase (GSTA2), GSTA2 (gene 2939); experiment: LTEA_HepaRG_GSTA2: Life Technologies and Expression Analysis (LTEA) Assay for Glutathione S-Transferase (GSTA2) using HepaRG (AID 2283497)
Summary of the method: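 Human HepaRG cells, plated 48 h, then exposed in serum-free induction medium for 48 h to eight half-log concentrations up to 100 uM in 0.5% DMSO, duplicate. GSTA2 mRNA by qRT-PCR, normalized to ACTB/GAPDH/POLR2A; bidirectional fit versus DMSO.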

[10] = read-out: Glutamate-cysteine ligase catalytic (GCLC), GCLC (gene 2729); experiment: LTEA_HepaRG_GCLC: Life Technologies and Expression Analysis (LTEA) Assay for Glutamate-cysteine ligase catalytic (GCLC) using HepaRG (AID 2283498)
Summary of the method: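 Differentiated human HepaRG cells, plated 48 h then switched to serum-free induction medium, were exposed in duplicate for 48 h to 8 half-log concentrations topping at 100 uM in 0.5% DMSO. GCLC mRNA was quantified by qRT-PCR against ACTB, GAPDH and POLR2A.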

[11] = read-out: growth arrest and DNA damage 45 (GADD45G), GADD45G (gene 10912); experiment: LTEA_HepaRG_GADD45G: Life Technologies and Expression Analysis (LTEA) Assay for growth arrest and DNA damage 45 (GADD45G) using HepaRG (AID 2283499)
Summary of the method: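 Human hepatic HepaRG line treated 48 h with chemicals (eight concentrations, half-log steps from 100 uM); transcript induction or repression of GADD45G scored by qRT-PCR versus DMSO vehicle.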

[12] = read-out: Glutamate-cysteine ligase regulatory (GCLM), GCLM (gene 2730); experiment: LTEA_HepaRG_GCLM: Life Technologies and Expression Analysis (LTEA) Assay for Glutamate-cysteine ligase regulatory (GCLM) using HepaRG (AID 2283500)
Summary of the method: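 Human liver HepaRG cultures receive test chemicals for 48 hours at up to 100 uM in 0.5% DMSO. GCLM expression is measured by qRT-PCR and analysed for increases or decreases against vehicle.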

[13] = read-out: Glutathione S-transferase M3 (GSTM3), GSTM3 (gene 2947); experiment: LTEA_HepaRG_GSTM3: Life Technologies and Expression Analysis (LTEA) Assay for Glutathione S-transferase M3 (GSTM3) using HepaRG (AID 2283501)
Summary of the method: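 Changes in GSTM3 expression, an oxidative-stress marker, were scored by bidirectional curve fitting against 0.5% DMSO vehicle. Human HepaRG cultures received chemicals for 48 h in duplicate, highest concentration 100 uM with half-log dilutions.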

[14] = read-out: Heat shock 70 kDa protein 1 (HSPA1A), gene 3303; experiment: LTEA_HepaRG_HSPA1A: Life Technologies and Expression Analysis (LTEA) Assay for Heat shock 70 kDa protein 1 (HSPA1A) using HepaRG (AID 2283502)
Summary of the method: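 HSPA1A induction in human HepaRG liver cells is measured after 48 h of chemical treatment (100 uM maximum, 0.5% DMSO vehicle). Expression comes from qRT-PCR normalized to endogenous controls.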

[15] = read-out: Hypoxia-inducible factor 1-alpha (Homo sapiens) (UniProt Q16665); experiment: LTEA_HepaRG_HIF1A: Life Technologies and Expression Analysis (LTEA) Assay for Hypoxia-inducible factor 1 (HIF1A) Trancription factor using HepaRG (AID 2283503)
Summary of the method: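 HepaRG, 48 h exposure, 8-pt half-log series from 100 uM, 0.5% DMSO vehicle, duplicates. Readout: HIF1A transcript by qRT-PCR (Fluidigm array), housekeeping-normalised. Bidirectional curve fit vs DMSO baseline.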

[16] = read-out: 3-Hydroxy-3-Methylglutaryl-CoA Synthase 2 (HMGCS2), HMGCS2 (gene 3158); experiment: LTEA_HepaRG_HMGCS2: Life Technologies and Expression Analysis (LTEA) Assay for 3-Hydroxy-3-Methylglutaryl-CoA Synthase 2 (HMGCS2) using HepaRG (AID 2283504)
Summary of the method: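 Expression of HMGCS2 in human HepaRG liver cells is measured by qRT-PCR 48 h after dosing (highest 100 uM, half-log series, 0.5% DMSO). Values come from bidirectional concentration-response fitting with DMSO as baseline.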

HGF (gene 3082) = experiment: LTEA_HepaRG_HGF: Life Technologies and Expression Analysis (LTEA) Assay for Hepatocyte Growth Facto (HGF) using HepaRG (AID 2283505)
Summary of the method: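 Gain or loss of HGF mRNA in human HepaRG liver cells after 48 h chemical exposure; eight concentrations up to 100 uM with 0.5% DMSO vehicle, quantified by TaqMan qRT-PCR.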

[17] = read-out: Insulin Like Growth Factor 1 (IGF1), IGF1 (gene 3479); experiment: LTEA_HepaRG_IGF1: Life Technologies and Expression Analysis (LTEA) Assay for Insulin Like Growth Factor 1 (IGF1) using HepaRG (AID 2283506)
Summary of the method: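 Using human HepaRG liver cells, IGF1 transcript induction or suppression is measured 48 h after dosing across eight concentrations capped at 100 uM. Values derive from bidirectional concentration-response fitting with DMSO as baseline.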

Measured: AC50

Chain of Cytochrome P450 3A4 (Homo sapiens) (P08684 whole entry, looked up): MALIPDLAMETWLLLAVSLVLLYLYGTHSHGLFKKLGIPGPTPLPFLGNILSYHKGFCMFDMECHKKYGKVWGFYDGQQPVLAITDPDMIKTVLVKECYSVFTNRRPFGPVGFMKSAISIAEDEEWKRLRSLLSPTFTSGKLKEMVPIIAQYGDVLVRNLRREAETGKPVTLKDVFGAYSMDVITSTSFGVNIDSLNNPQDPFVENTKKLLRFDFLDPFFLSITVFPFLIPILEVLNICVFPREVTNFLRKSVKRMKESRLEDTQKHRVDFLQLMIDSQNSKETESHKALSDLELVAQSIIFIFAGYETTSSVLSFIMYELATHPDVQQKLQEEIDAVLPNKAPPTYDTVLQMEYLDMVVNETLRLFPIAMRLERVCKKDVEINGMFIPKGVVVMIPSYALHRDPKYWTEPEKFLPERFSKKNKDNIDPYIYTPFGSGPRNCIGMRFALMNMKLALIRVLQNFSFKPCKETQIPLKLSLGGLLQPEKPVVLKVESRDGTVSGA
Chain of Cytochrome P450 3A7 (Homo sapiens) (P24462 whole entry, looked up): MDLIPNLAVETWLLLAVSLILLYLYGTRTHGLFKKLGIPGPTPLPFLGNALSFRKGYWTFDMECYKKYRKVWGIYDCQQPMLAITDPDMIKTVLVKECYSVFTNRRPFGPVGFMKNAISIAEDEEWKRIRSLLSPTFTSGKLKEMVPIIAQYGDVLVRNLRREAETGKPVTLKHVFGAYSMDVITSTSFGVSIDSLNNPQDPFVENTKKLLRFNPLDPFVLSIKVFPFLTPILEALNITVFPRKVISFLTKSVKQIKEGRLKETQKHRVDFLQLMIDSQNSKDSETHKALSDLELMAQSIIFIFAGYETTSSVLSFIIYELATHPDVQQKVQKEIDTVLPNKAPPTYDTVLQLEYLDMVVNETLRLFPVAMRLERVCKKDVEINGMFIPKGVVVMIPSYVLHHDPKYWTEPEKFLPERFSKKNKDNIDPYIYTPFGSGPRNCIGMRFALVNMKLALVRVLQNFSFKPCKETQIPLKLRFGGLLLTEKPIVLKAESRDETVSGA
Chain of Hypoxia-inducible factor 1-alpha (Homo sapiens) (Q16665 whole entry, looked up): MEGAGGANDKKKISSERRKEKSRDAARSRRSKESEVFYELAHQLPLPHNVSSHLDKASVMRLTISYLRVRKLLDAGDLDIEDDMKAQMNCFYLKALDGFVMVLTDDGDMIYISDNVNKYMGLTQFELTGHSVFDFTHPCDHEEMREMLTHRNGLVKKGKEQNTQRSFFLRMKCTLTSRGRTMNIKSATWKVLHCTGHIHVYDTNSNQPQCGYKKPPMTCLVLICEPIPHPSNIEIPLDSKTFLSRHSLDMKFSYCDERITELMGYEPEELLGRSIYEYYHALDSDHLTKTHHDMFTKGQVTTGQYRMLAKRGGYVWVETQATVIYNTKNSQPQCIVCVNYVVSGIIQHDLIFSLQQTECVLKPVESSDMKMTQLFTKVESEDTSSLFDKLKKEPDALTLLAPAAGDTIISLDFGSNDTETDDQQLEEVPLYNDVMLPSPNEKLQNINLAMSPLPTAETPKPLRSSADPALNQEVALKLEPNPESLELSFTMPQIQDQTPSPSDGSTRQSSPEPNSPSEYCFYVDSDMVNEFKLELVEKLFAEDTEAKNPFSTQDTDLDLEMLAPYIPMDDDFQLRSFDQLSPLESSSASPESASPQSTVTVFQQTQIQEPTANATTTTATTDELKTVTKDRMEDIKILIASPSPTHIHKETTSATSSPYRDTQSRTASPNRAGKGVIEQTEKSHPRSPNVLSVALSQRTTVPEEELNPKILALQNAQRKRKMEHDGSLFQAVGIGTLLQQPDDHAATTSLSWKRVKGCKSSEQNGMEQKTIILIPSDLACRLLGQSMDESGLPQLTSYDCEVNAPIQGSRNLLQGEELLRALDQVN

ClC1=C(Cl)[C@]2(Cl)[C@@H]3[C@@H](Cl)[C@H]4O[C@H]4[C@@H]3C1(Cl)C2(Cl)Cl
active: [1] 1.35 µM | [5] 1.77 µM | [6] 50 µM | [7] 24.9 µM | [8] 13.3 µM | [9] 82.5 µM | [16] 18.4 µM | [17] 5.01 µM
inactive: all other assays above

O=C(NC(=O)c1cc(F)c(F)cc1Cl)Nc1cc(F)ccc1N1CCC(C(=O)O)CC1
active: [7] 7.84 µM | [8] 6.6 µM | [16] 20.3 µM
inactive: all other assays above

CO/C=C(/C(=O)OC)c1ccccc1COc1cccc(C(F)(F)F)n1
inactive: [10] | [14]
active: [1] 8.05 µM | [2] 8.83 µM | [3] 50 µM | [4] 5.1 µM | [5] 3.4 µM | [6] 5.35 µM | [7] 5.06 µM | [8] 8.85 µM | [9] 9.29 µM | [11] 6.56 µM | [12] 8.95 µM | [13] 50 µM | [15] 32 µM | [16] 6.85 µM | HGF (gene 3082) 50 µM | [17] 5.31 µM

Clc1ccc(Cl)cc1
not listed: [11]
inactive: all other assays above

CCC(=O)O[C@H]1CC[C@H]2[C@@H]3CCC4=CC(=O)CC[C@]4(C)[C@H]3CC[C@]12C
active: [6] 19.9 µM | [7] 0.308 µM | [8] 13.1 µM
inactive: all other assays above
